In PubChem BioAssay (NCI) one finds growth data, which are given here for eight compounds.

The panel holds about 83,000 compounds, 20% with a hit somewhere; the sample as a whole holds those more often.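 For each line, cells grew in 96-well plates with the test compound present at a single concentration for 48 hours.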 A number with no mark means an inactive call. Activity calls are given as the source filed them. How the source made its calls: active means growth percent below 10; inactive means the rest.

Assay in all cases: NCI-60 one-dose screen, 48 h (100 = growth as untreated, 0 = no growth, -100 = all killed)
Holding throughout (details): 10 µM

Assay [1] relates to SR leukemia.
Assay [2] deals with RPMI-8226 leukemia.
For assay [3], the system named is OVCAR-8 ovarian.
Assay [4] deals with OVCAR-5 ovarian.
For assay [5], the system named is OVCAR-4 ovarian.
Assay [6] relates to SK-OV-3 ovarian.
For assay [7], the system named is IGROV1 ovarian.
For assay [8], the system named is HS 578T breast.
Assay [9] relates to NCI/ADR-RES ovarian.
Assay [10] deals with T-47D breast.
Assay [11] relates to BT-549 breast.
The subject of assay [12] is MDA-MB-435 melanoma.
For assay [13], the system named is SW-620 colon.
Assay [14] concerns MCF7 breast.
Assay [15] concerns HCT-116 colon.
Assay [16] relates to HCC-2998 colon.
The subject of assay [17] is KM12 colon.
In assay [18] the test system is MDA-MB-468 breast.
For assay [19], the system named is OVCAR-3 ovarian.

Consider `O=C1N/C(=N\c2nccs2)S/C1=C\c1cccs1`, for which the growth in assay [1] was 16.4%; in assay [2], 19.5%; in assay [3] it was 31.3%; in assay [4], 49.1%; in [5] it was 30.9%; in [6] it was 39.3%. The growth in [7] is 31.5%; in assay [8], 49.9%; in assay [9], -0.769% (active); in assay [10], 22.5%; in assay [11], 44.2%; in assay [12] it was 41.9%. The growth in assay [13] is 30%; in [14] it was 15.4%; in [15], 15.5%; in [16], 40.8%; in [17], 28.1%; in assay [18], 10.4%.
`Cn1cc(/C=N/Nc2ccnc3cc(Cl)ccc23)c2ccccc21`: the growth in assay [1] was -25% (active); in assay [2], -41.4% (active); in assay [3] it was -52.7% (active); in assay [4], -90.5% (active); in assay [5], -76.4% (active); in assay [6] it was -71.2% (active). The growth in assay [7] is -72.3% (active); in assay [8] it was -63.7% (active); in [9] it was -79.8% (active); in assay [10], -60.9% (active); in assay [11] it was -64.6% (active); in assay [12], -83.5% (active). The growth in assay [13] was -62.8% (active); in [14], -78.4% (active); in [15] it was -46.5% (active); in assay [17], -94.3% (active); in assay [18], -83.5% (active).
As to `Cc1cc(=O)oc2cc(OCCCCOc3ccc(/C=C/C(=O)Nc4ccc(F)c(Cl)c4)cc3)ccc12`, the growth was 89% in assay [1]; 92.6% in assay [2]; 85.2% in assay [3]; 101% in assay [4]; 37.9% in [5]; 122% in assay [6]. For the same compound, the growth in [7] is 109%; in assay [19], 97.2%; in assay [8], 111%; in assay [10], 67.1%; in [11], 93.2%; in assay [12], 92.7%. The growth in assay [13] is 96.9%; in assay [14] it was 77.8%; in [15], 87.6%; in assay [16] it was 123%; in assay [17] it was 91.3%; in assay [18] it was 120%.
`Cc1ccc(-c2cc(C(=O)N=Nc3c(O)[nH]c4ccccc34)c3ccccc3n2)cc1`: the growth in assay [1] was 5.31% (active); in assay [3], -15.8% (active); in assay [5], 1.61% (active); in [6], 91.2%; in assay [19], -65.7% (active); in assay [8], 12.4%. Also, the growth in assay [9] was -16.9% (active); in [10], 43.8%; in assay [11], 34.5%; in [12] it was 5.71% (active); in [13], 8.14% (active); in assay [14] it was 6.61% (active). Also, the growth is -15.8% (active) in assay [15], 48.4% in assay [16], 23.9% in assay [17] and 26.3% in assay [18].
Turning to `CCN(CC)CCOc1ccc(C(=C(C)c2ccccc2)c2ccc(OCCN(CC)CC)cc2)cc1`, the growth in assay [2] is -35.4% (active); in [3], 25.2%; in [4] it was 24.9%; in assay [5], 13.6%; in [6], 58%; in assay [7] it was 34%. The growth in assay [19] is -7.71% (active); in assay [8], -8.15% (active); in assay [9] it was 29%; in assay [10], -85.3% (active); in assay [11] it was 50.4%; in assay [12], -83% (active). The growth in [13] was -4.84% (active); in assay [14], -61.8% (active); in [15], 6.73% (active); in assay [16], -5.25% (active); in assay [17] it was 0.838% (active); in assay [18] it was -18.5% (active).
Consider `COC[C@@H](CC(C)C)N=C1N/C(=C\c2ccc3ncsc3c2)C(=O)N1C`, for which the growth was 3.65% (active) in assay [2]; 17.6% in assay [3]; -6.76% (active) in [4]; 29.3% in assay [5]; 0.794% (active) in assay [6]; 9.21% (active) in assay [7]. The growth in [19] was 3.27% (active); in [8], 15.4%; in [9], 0.43% (active); in [10], -7.71% (active); in [11], 7.17% (active); in assay [12], 22.1%. Moreover, the growth in assay [13] is 2.99% (active); in assay [14] it was -23.3% (active); in assay [15] it was 14.5%; in [16], 5.06% (active).
For `c1ccc(C(=C(c2ccc(OCCN3CCCCC3)cc2)c2ccc(OCCN3CCCCC3)cc2)C2CCCC2)cc1`, the growth in [2] was -51.4% (active); in assay [3], -48.8% (active); in assay [4], -22.5% (active); in assay [5] it was 1.48% (active); in assay [6], -45.3% (active); in assay [7], -85.8% (active). Moreover, the growth in [19] is -92.9% (active); in [8] it was -9.63% (active); in assay [9], 101%; in assay [10] it was -1.48% (active); in [11] it was -54.7% (active); in assay [12] it was -98.5% (active). The growth is -62.6% (active) in assay [13]; -71.1% (active) in assay [14]; -62.8% (active) in [15]; -99.5% (active) in assay [16]; -80.5% (active) in assay [17]; -87.8% (active) in assay [18].
For `COc1cc(/C=C/C(=O)c2ccc(NC(=O)CN3C(=O)NC(C)(c4ccccc4)C3=O)cc2)cc(OC)c1OC` (centres undefined), the growth in [1] is 5.93% (active); in assay [3] it was 10.4%; in assay [4], 34.6%; in assay [5] it was 32.9%; in assay [6], 112%; in assay [7], 26.7%. Also, the growth in [19] is -6.99% (active); in assay [8], 39.3%; in assay [9], 102%; in assay [10], 33.9%; in assay [11], 10.9%; in assay [12], 7.31% (active). The growth is 8.07% (active) in assay [13]; 2.86% (active) in assay [14]; -69.7% (active) in assay [15]; 10% in assay [16]; -6.47% (active) in assay [17]; -23.1% (active) in assay [18].
